Where “and” joins values, the source holds several entries; their conditions need not be identical. Equal values may be shown once. This is part of a sample that, as a whole, favours compounds with a hit. Of some 83,000 tested, about 20% had one in any assay.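 Each cell line was grown in a 96-well plate and treated with one concentration of compound for 48 hours. Values below 10 were considered active.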 Some structures have more than one record in an assay (separate samples or runs), and their calls can disagree. Calls of active or inactive are those of the source.
Tests used:
Experiment in all cases: NCI-60 one-dose screen, 48 h (100 = growth as untreated, 0 = no growth, -100 = all killed)
Conditions in all cases: 10 µM unless noted
NCI-H23 lung = system: NCI-H23 lung
NCI-H226 lung = system: NCI-H226 lung
HOP-62 NSCLC = system: HOP-62 NSCLC
NCI-H460 lung = system: NCI-H460 lung
HOP-92 NSCLC = system: HOP-92 NSCLC
NCI-H522 lung = system: NCI-H522 lung
A549/ATCC NSCLC = system: A549/ATCC NSCLC
786-0 renal = system: 786-0 renal
COLO 205 colon = system: COLO 205 colon
DU-145 prostate = system: DU-145 prostate
K-562 leukemia = system: K-562 leukemia
MALME-3M melanoma = system: MALME-3M melanoma
MDA-MB-231 breast = system: MDA-MB-231 breast
RXF 393 renal = system: RXF 393 renal
SF-268 CNS = system: SF-268 CNS
SF-295 CNS = system: SF-295 CNS
SF-539 CNS = system: SF-539 CNS
UACC-257 melanoma = system: UACC-257 melanoma
M14 melanoma = system: M14 melanoma
NCI-H322M lung = system: NCI-H322M lung

Structure (SMILES)	growth (NCI-H23 lung)	growth (NCI-H226 lung)	growth (HOP-62 NSCLC)	growth (NCI-H460 lung)	growth (HOP-92 NSCLC)	growth (NCI-H522 lung)	growth (A549/ATCC NSCLC)	growth (786-0 renal)	growth (COLO 205 colon)	growth (DU-145 prostate)	growth (K-562 leukemia)	growth (MALME-3M melanoma)	growth (MDA-MB-231 breast)	growth (RXF 393 renal)	growth (SF-268 CNS)	growth (SF-295 CNS)	growth (SF-539 CNS)	growth (UACC-257 melanoma)	growth (M14 melanoma)	growth (NCI-H322M lung)
CCCCCCCCc1cc(Cl)c(O)c(Cl)c1	103% (inactive)	104% (inactive)	105% (inactive)	109% (inactive)	99.5% (inactive)	97.6% (inactive)	98.5% (inactive)	108% (inactive)	108% (inactive)	103% (inactive)	104% (inactive)	100% (inactive)	103% (inactive)	113% (inactive)	98.5% (inactive)	113% (inactive)	99.5% (inactive)	104% (inactive)	107% (inactive)	
CCCCCC/C=C1\CCC(CN2CCCC2)C1=O (stereo not drawn)	99.9% (inactive)	95.5% (inactive)		102% (inactive)	90.5% (inactive)	93.5% (inactive)	93% (inactive)	77.4% (inactive)		107% (inactive)	57.3% (inactive)	119% (inactive)	102% (inactive)	95.6% (inactive)	102% (inactive)	111% (inactive)	114% (inactive)	92.1% (inactive)	93.3% (inactive)	106% (inactive)
CC(C)Nc1ccc(Nc2ccc(NC(C)C)cc2)cc1	25.9% (inactive)	51.8% (inactive)	76.4% (inactive)	24.7% (inactive)	72.6% (inactive)	35.2% (inactive)	40.9% (inactive)	66% (inactive)	25.8% (inactive)	63.1% (inactive)	24.6% (inactive)	35.8% (inactive)	33.3% (inactive)	77.5% (inactive)	63.5% (inactive)	67.6% (inactive)		23.7% (inactive)	72% (inactive)	
CCCCCCCCCCCC[n+]1ccc(CCCCCCCCC)cc1	-80.8% (active)	-65.2% (active)	-84.8% (active)	-63.6% (active)	-55.5% (active)	-33.1% (active)	-44.8% (active)	-85.1% (active)	-76.5% (active)	-83.6% (active)	-37.4% (active)	-76.4% (active)	-81.1% (active)	-78.9% (active)	-79.2% (active)	-51.3% (active)	-80.7% (active)	-18.4% (active)	-82.6% (active)	
COc1cc(-c2ccc(-[n+]3nc(-c4ccc([N+](=O)[O-])cc4)nn3-c3ccc([N+](=O)[O-])cc3)c(OC)c2)ccc1-[n+]1nc(-c2ccc([N+](=O)[O-])cc2)nn1-c1ccc([N+](=O)[O-])cc1	26.1% (inactive)	-32.5% (active)	-59.7% (active)	3.02% (active)			11.8% (inactive)	0.457% (active)	-69% (active)	-32.7% (active)	3.89% (active)	-44.6% (active)	51.4% (inactive)	-39.9% (active)	-33.9% (active)	-30.7% (active)	-66.4% (active)	-42.5% (active)	58.3% (inactive)	44.3% (inactive)
CCOC(=O)c1c(C)[nH]c2ccc(O)cc12	103% (inactive)	94.3% (inactive)	107% (inactive)	98.3% (inactive)	103% (inactive)	52.7% (inactive)	95.7% (inactive)	100% (inactive)	113% (inactive)	106% (inactive)	101% (inactive)	103% (inactive)	96.7% (inactive)	109% (inactive)	97.7% (inactive)	111% (inactive)	98.1% (inactive)	92.9% (inactive)	101% (inactive)	
OC(c1cc(-c2ccc(C(F)(F)F)cc2)nc(C(F)(F)F)c1)C1CCCCN1 (stereo not drawn)	23.4% (inactive) and -44.7% (active) and 62.5% (inactive)	-7.1% (active) and -6.47% (active) and 43.1% (inactive)	-69.8% (active) and -89.1% (active) and 57.1% (inactive)	-77.9% (active) and -77.2% (active) and -47.9% (active)	-18.8% (active) and -58.7% (active) and 36.3% (inactive)	-67.2% (active) and -80.1% (active) and 9.35% (active)	-43% (active) and -44.5% (active) and 35.6% (inactive)	-48.8% (active) and -82.2% (active) and 27% (inactive)	-90.1% (active) and -85.4% (active) and -79.8% (active)	-16.1% (active) and -94.1% (active) and 32.1% (inactive)	-47.5% (active) and -65.5% (active) and -27.9% (active)	22% (inactive) and -88.6% (active) and 60.1% (inactive)	-57.8% (active) and -85.1% (active) and -19% (active)	-94.4% (active) and -93% (active) and 39% (inactive)	-42.1% (active) and -39.4% (active) and 29.8% (inactive)	188% (inactive)	-41.7% (active) and -76.5% (active) and 40.2% (inactive)	-68.6% (active) and 68.3% (inactive) and -8.76% (active)	-77% (active) and -84.3% (active) and -76.6% (active)	
CN(C)c1ccc(/C=C/c2sc3ccc4ccccc4c3[n+]2C)cc1	-25.9% (active)	-29.4% (active)	-73.3% (active)	-40.9% (active)			-14% (active)	-90.8% (active)	-85.8% (active)	-40% (active)	0.148% (active)	-48.8% (active)	-61.5% (active)	-95.1% (active)	-65.1% (active)	-35.4% (active)	-54.6% (active)	-48.7% (active)	-76.5% (active)	-10.5% (active)

From PubChem BioAssay (NCI)
